# Results as given in the supplement of paper PMC3334620.
# In all, about 33,000 sequences were measured (“E-score (-0.5 to 0.5)”: median about -0.035, highest 2% from about 0.34 on). This is one part of a sample in which the highest values are shown more often than they occur.
# Target: T1, Mot3 (UniProt P54785)
# T1 sequence: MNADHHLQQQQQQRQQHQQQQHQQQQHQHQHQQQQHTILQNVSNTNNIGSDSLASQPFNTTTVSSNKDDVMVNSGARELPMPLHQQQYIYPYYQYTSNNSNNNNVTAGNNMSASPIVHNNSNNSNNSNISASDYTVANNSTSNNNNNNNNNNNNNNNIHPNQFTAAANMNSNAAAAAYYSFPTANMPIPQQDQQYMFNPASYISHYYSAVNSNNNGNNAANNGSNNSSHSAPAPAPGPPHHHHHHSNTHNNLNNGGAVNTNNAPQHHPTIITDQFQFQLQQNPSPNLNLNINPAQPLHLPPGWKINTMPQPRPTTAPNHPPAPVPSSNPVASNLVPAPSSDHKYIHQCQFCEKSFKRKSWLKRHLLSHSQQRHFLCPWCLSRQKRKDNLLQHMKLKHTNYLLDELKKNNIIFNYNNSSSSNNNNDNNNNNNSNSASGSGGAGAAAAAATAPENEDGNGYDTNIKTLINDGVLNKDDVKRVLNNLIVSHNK
# Test: PBM E-score (8-mer binding enrichment) (E-score (-0.5 to 0.5)); higher = stronger / more preferred TF binding
# Details: protein concentration: 200 nM; construct: GST-full length
# Method in brief: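 Detection of bound protein used fluorescent anti-GST, with scans normalised by masliner. The proteins were GST-tagged yeast transcription factors applied at about 100-200 nM to universal all-10-mer Agilent arrays made double-stranded by primer extension. Each ungapped eight-base word, pooled with its reverse complement, was scored with an E-score from the Universal PBM Analysis Suite.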
row,Sequence,PBM E-score
1,GACTTCCA,-0.126
2,TATGCGAA,-0.0122
3,ACTTACAT,0.311
4,AACACGAT,0.349
5,GATTAGCA,-0.0223
6,ATCAATAA,0.0626
7,AAGAGGCA,0.391
8,GTCTGATA,0.0245
9,AGGAACTA,0.38
10,GGACCGTA,-0.201
11,CAATTGAA,-0.0107
12,CACCCTTC,-0.121
13,ACAAGTGC,0.201
14,AGTATGTA,0.289
15,GTTTTACA,0.371
16,CATCTGGC,-0.139
17,CAGGTACC,0.434
18,GGAGGAAA,0.0847
19,AAGGCGCA,0.336
20,ACAACAAT,0.182
21,CTTGCCCC,-0.209
22,CTCGGATC,-0.235
23,TAGCCAAA,-0.0612
24,GTTGTTAA,0.275
25,CTTCACGC,0.151

row,Sequence,PBM E-score
1,ACAACGGC,-0.0371
2,AGTGCCAC,-0.35
3,GACATGGA,0.167
4,AATAGACG,-0.138
5,GACTACCA,-0.0944
6,CATCGAAG,-0.163
7,CAAAGGAA,0.415
8,CTCATGTC,0.191
9,AAGGTAGA,-0.0631
10,GTTCTGGA,0.0443
11,AGTTTTCA,-0.204
12,GGCCGGAC,-0.187
13,AATGAGCC,-0.238
14,GCTACACA,0.253
15,CACATGTG,0.194
16,CGTGTGCC,0.23
17,ACATGACT,0.211
18,CTAGGCAG,-0.0742
19,AATTTCCG,-0.0949
20,GGGGGGAC,-0.254
21,CACTGTCC,-0.196
22,AAGGCAGT,-0.0323
23,GATTGTCC,-0.0522
24,CTTAAGAC,-0.0312
25,TCCTCCAA,-0.0985

row,Sequence,PBM E-score
1,AGTACACG,0.357
2,GCGTGTCA,0.305
3,AGTGCCGC,-0.373
4,ACCTACCA,0.12
5,ACACCTGG,0.104
6,CATGCATG,0.0529
7,CGTGTATA,0.4
8,ATGTTTAA,0.285
9,ACAGGAAT,0.107
10,CGTGTAAA,0.438
11,GGGCACCA,0.171
12,ATTGCCCA,0.0652
13,CAGGTAAG,0.271
14,AACACGGC,0.257
15,AAAGATGC,0.132
16,CCAGTGTA,0.0502
17,CACAGGAA,0.385
18,AGGTACAA,0.363
19,GTTGCCCA,0.103
20,CTCATGGA,0.261
21,CGACTCAG,-0.219
22,CATTAACA,0.299
23,CCTTAAGG,0.345
24,CACGTGAA,0.183
25,CAGGGATG,0.034

row,Sequence,PBM E-score
1,CACAATCG,0.018
2,AGCCTTAA,0.158
3,CGTTGAGA,-0.183
4,AAAGCACT,-0.216
5,GAAGGCCC,0.122
6,CCACAACA,-0.0484
7,AAGTCCAC,-0.187
8,AGGGCATC,-0.163
9,GTTACATA,0.333
10,TCCAGGAA,0.316
11,CACATGAA,0.185
12,TAATGTCA,0.139
13,CTACACGC,0.356
14,GGCAGGCA,0.481
15,AATACAAG,0.313
16,AGTGCCAG,-0.0756
17,ACTTGTAT,0.173
18,AGGTTGAG,0.0336
19,AGGAACCT,0.458
20,AGTTAGGA,0.108
21,AAAGGGCC,-0.132
22,TAATGTAA,0.354
23,AAGCCTCC,-0.243
24,CACGTGGC,-0.0488
25,AACGTGTA,0.415

row,Sequence,PBM E-score
1,AATAGGCC,-0.0184
2,CGCTGTTA,-0.0162
3,AAGCTAGT,-0.004
4,AAAGGATA,-0.0444
5,GTATGTAA,0.404
6,CCTGCAGG,0.413
7,TCCAGGCA,0.463
8,ATGCCTGG,0.127
9,GGGAAACA,-0.036
10,CTACGCGA,0.232
11,GAAGGAAA,0.454
12,ACATCTTA,0.0996
13,ATGTTTAG,0.279
14,ACACGTGG,0.236
15,CTTATGTA,0.342
16,GAGGCAAA,0.328
17,ATACAGGA,0.173
18,AGAGCCTA,0.177
19,AAGCAATC,-0.0271
20,CCGTGTAC,0.34
21,CTGCTTGC,0.0147
22,CCTGACCG,-0.159
23,AGATTACT,0.101
24,CGTTGATA,0.114
25,AAAAGGCG,0.278

row,Sequence,PBM E-score
1,CGTAGCCC,-0.0561
2,CTGTGTAA,0.41
3,AAAACATA,0.314
4,TGCTAAAA,0.0711
5,AGAGGTTA,0.0342
6,CTCCTTGA,-0.122
7,CAACATGA,0.352
8,ACGGCGTG,0.0736
9,GAAAGGAA,0.29
10,CTGTCTCA,-0.258
11,ATACCCAT,0.142
12,GCTGGACC,-0.332
13,ATGTTAAC,0.397
14,CCATGATA,-0.147
15,GCTGTTTA,-0.0345
16,CATCTACA,0.262
17,AACATGAT,0.349
18,CGTAGGAA,0.351
19,GTAAGGAC,-0.194
20,AAACTGAA,0.0399
21,GCGGCAAC,-0.0624
22,CGGGGAAC,-0.0973
23,CGGAGGTA,-0.0405
24,CCGAATTC,-0.242
25,ATGACACG,0.384

row,Sequence,PBM E-score
1,ACGCGTAA,0.317
2,ATTTAGGC,0.339
3,AGGATCGA,-0.0463
4,CGTCGTAA,0.0759
5,CCGTGTCA,0.277
6,ACTTCCTA,-0.09
7,CACGCTTC,0.146
8,CGGAACAG,-0.216
9,ACTACACA,0.331
10,AGCCCGAT,-0.195
11,AGCAAGAA,-0.0228
12,GCTGTCGA,-0.12
13,TGCCTGAA,0.48
14,GTCCAACA,0.153
15,ATCAACAA,0.224
16,CAAGGAAC,0.43
17,GTGCCTCA,0.454
18,AACACGAC,0.344
19,ATGCCTGC,0.407
20,ACAGGCAT,0.409
21,GTGTAACA,0.343
22,CAGATACG,-0.243
23,CGATCAAC,0.0859
